# This is a sample that favours compounds with a hit; in the whole collection about 4.9% have one here.
# NALP1 yeast inh – blocks the NALP1 inflammasome reconstituted in yeast; S. cerevisiae NALP1/ASC/caspase-1 growth, X-gal OD620, 72 h; inhibition, % at 10 µM; 0.61% of 280,000 active; AID 2071; in the data active = inhibition mostly above about 24%, no sharp cut-off; inactive = mostly below about 32%
# tim23-1 inh – growth inhibitors of tim23-1 mutant yeast; AID 463212; inhibition, % at 20 µM; 1.3% of 330,000 active; S. cerevisiae tim23-1 growth, BacTiter-Glo luminescence, 24 h;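 active = growth inhibition of the mutant yeast at or above 50%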;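 also: temperature-sensitive mutant grown at 25 °C; plate controls were DMSO-treated mutant yeast for no effect and medium wells lacking yeast for full effect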
# TIM10 inh – growth inhibitors of TIM10 yeast strain; 1.4% of 330,000 active; AID 463195; inhibition, % at 10 µM; S. cerevisiae TIM10 strain growth, BacTiter-Glo luminescence, 24 h;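 active = inhibition of 40% or more at the single tested concentration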;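 also: wild-type TIM10 isogenic control strain grown at permissive 25 °C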
# SKKanGAS inh – SKKanGAS growth inhibition; S. pyogenes SKKanGAS, kanamycin growth, BacTiter-Glo, 6 h; inhibition, % at 7.5 µM; 1.3% of 300,000 active;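 active = mean replicate score, as percent of positive control median, at least 50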;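 also: strain carries kanamycin resistance gene driven by streptokinase promoter and grows in 40 µg/ml kanamycin; loss of luminescence reflects streptokinase promoter inhibition or plain growth inhibition; 0% = median of DMSO wells and 100% = positive control at its reference dose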
# NALP3 yeast inh – inhibitors of NALP3 inflammasome in yeast | Yeast reconstituted NLRP3/ASC/caspase-1, beta-gal luminescence, 24 h | inhibition, % at 10 µM | 0.39% of 330,000 active | AID 2825;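 active = inhibition of 50% or more; inactive = inhibition below 50%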;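 also: plate controls were induced DMSO wells for no effect and uninduced yeast grown without galactose for full effect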
# tim10-1 inh – inhibits growth of tim10-1 mutant yeast; S. cerevisiae tim10-1 ts strain growth, BacTiter-Glo, 24 h; inhibition, % at 20 µM; 2.2% of 330,000 active;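 active = inhibition of at least 40%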;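 also: mutant grown at 25 °C; 0% = DMSO wells with yeast and 100% = wells holding no yeast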
# tim10-1 conf – confirmation of tim10-1 mutant yeast growth inhibitors | shares compounds with tim10-1 inh | 56% of 7,400 active | S. cerevisiae tim10-1 ts strain growth, BacTiter-Glo, 24 h | inhibition, % at 20 µM;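 active = inhibition of yeast growth at or above a set limit in either of two repeat tests at 20 µM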;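 also: tim10-1 mutant grown at permissive 25 °C to find synthetic lethal compounds; 0% = DMSO yeast wells and 100% = medium wells without yeast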
# * = called active by the depositor; . = no result shown.
SMILES,NALP1 yeast inh,tim23-1 inh,TIM10 inh,SKKanGAS inh,NALP3 yeast inh,tim10-1 inh,tim10-1 conf
CC1CCc2nc(NC(=O)C3COc4ccccc4O3)sc2C1 (stereo not given),43,38,27,-4,27,49*,27
CC[C@@H](C)[C@H](CN[C@H](CNC)[C@@H](C)O)NCCc1ccc(OC)cc1,7,-10,5,-2,5,-2,.
O=C(Oc1cccc(OC(=O)c2ccco2)c1)c1ccco1,7,8,-10,0,15,-9,.
Cc1ccc(S(=O)(=O)Nc2ccc(Nc3ccccc3)cc2)cc1,22,42,16,12,20,43*,24
Brc1cc(Br)c2ncnc(N3CCCCC3)c2c1,-15,47,2,11,-15,46*,12
COc1cc(/C=C/C(=O)OCC(=O)NC(=O)NC23CC4CC(CC(C4)C2)C3)ccc1OCC#N,31,10,6,17,7,7,.
COc1ccc(-c2n[nH]c(=S)n2-c2ccc(C)cc2C)cc1,-3,43,31,-3,22,39,.
COc1ccc(Cl)cc1NC(=O)CN(C)C(=O)C12CC3CC(CC(Cl)(C3)C1)C2,7,50,27,4,6,43*,34*
O=c1c2[nH]c3ccc(F)cc3c2nc2n1CCS2,8,19,26,13,6,46*,40*
Oc1ccc(Oc2ncc(Cl)cc2Cl)cc1,30,37,9,5,36,40*,34*
COc1ccc(-c2cc(=O)n(-c3ccc([N+](=O)[O-])cc3)[nH]2)cc1,21,28,29,25,17,50*,38*
Cc1occc1-c1nnc(SCC(=O)Nc2ccccc2N2CCCCC2)n1C,14,30,18,1,5,47*,25
CCc1cccc(NC(=O)c2sc3nc4n(c(=O)c3c2C)CCC4)c1,4,14,9,24,21,-9,.
COc1ccc(S(=O)(=O)Nc2ccc3c(c2)C(=O)N([C@H](C)CO)C[C@H](C)[C@@H](CN(C)C(=O)Nc2c(C)noc2C)O3)cc1,.,15,1,.,4,8,.
CCCOc1ccc2c3c(c(=O)oc2c1OCCC)CCCC3,26,31,-7,-9,30,16,.
COc1ccc(NS(=O)(=O)c2ccc(C(=O)N(C)Cc3ccc(C)o3)cc2)cc1,.,21,13,.,3,18,.
O=C(/C=C\c1ccco1)Nc1ccc(N2CCN(C(=O)c3ccccc3)CC2)cc1,15,41,18,-20,16,42*,32*
CCc1ccc(Nc2n[n+](C)c(-c3ccncc3)s2)cc1,14,-7,-12,2,26,4,.
COc1ccc(NC(=O)c2cc(S(=O)(=O)N3CCc4ccccc43)cn2C)cc1OC,14,-4,13,4,28,3,.
CCOc1cc(/C=C2\CN(CC)C/C(=C\c3ccc(O)c(OCC)c3)C2=O)ccc1O,-6,42,34,6,20,49*,29
O=C(c1cn(-c2ccccc2)nc1-c1ccncc1)n1nnc2ccccc21,.,40,27,-1,-3,53*,39*
C#CCOc1ccc2ccccc2c1/C=C(/C#N)c1ccc(C(=O)O)cc1,17,-32,12,21,-3,4,.
CCN(CC)C(=O)c1c(-c2ccccc2)oc2ccc(OC)cc12,29,44,24,2,-6,41*,21
COc1cc(Cl)c(C)cc1NC(=S)NN,-6,44,32,7,3,41*,27
C=CCOC(=O)C(C#N)c1nc2ccccc2nc1N1CCN(Cc2ccc3c(c2)OCO3)CC1 (stereo not given),13,42,23,13,9,41*,26
SMILES,NALP1 yeast inh,tim23-1 inh,TIM10 inh,SKKanGAS inh,NALP3 yeast inh,tim10-1 inh,tim10-1 conf
O=C(O)C1=CC[C@@H](c2ccc(Cl)cc2)N(S(=O)(=O)c2ccc(Cl)cc2)[C@H]1c1cccc(Cl)c1,.,9,-8,.,5,40*,13
O=C(CCC(=O)NNC(=O)Nc1cccc(Cl)c1)NCc1ccccc1,-20,3,-15,4,0,6,.
Cc1ccc(C(=O)COC(=O)CCNS(=O)(=O)c2ccccc2F)cc1,.,14,1,.,18,-5,.
Cc1csc(NC(=O)CCn2c(=O)oc3ccc(Cl)cc32)n1,6,7,-10,0,-2,43*,-44
CCOC(=O)N1CCN(c2c(F)cc3[nH]c(=S)[nH]c3c2Br)CC1,25,35,23,7,24,57*,29
CN1C(C(=O)Nc2ccc(OC(F)(F)F)cc2)=CC(c2cccs2)=NS1(=O)=O,21,39,40,9,0,41*,39*
OCCNc1ncnc2c1sc1nc(N3CCOCC3)c3c(c12)CCC3,5,35,18,-4,6,49*,25
CCCCOC(=O)c1ccc(NC(C)=O)cc1,0,1,3,-2,21,1,.
O=C1N/C(=C/c2ccc(N3CCOCC3)o2)C(=O)N1c1cccc(Cl)c1,-6,18,4,8,37,43*,36*
CCC1CCCCN1S(=O)(=O)c1ccc(C(=O)Nc2nnc(-c3cccs3)o2)cc1 (stereo not given),19,21,18,.,5,45*,27
COc1ccc(S(=O)(=O)CCC(=O)N2CCN(c3ccc(C(C)=O)cc3)CC2)cc1,25,6,-1,-2,7,6,.
Cc1nnc(N/N=C/c2cccc(OCc3ccc(Cl)c(Cl)c3)c2)n1N,2,41,24,8,16,43*,36*
COc1cccc2sc(N3CCN(C(=O)c4ccc([N+](=O)[O-])o4)CC3)nc12,.,-37,25,12,35,51*,28
CCSc1cc(C)nc2c(-c3ccccc3)c(C)nn12,-6,36,7,-13,2,40*,17
COc1ccc(-c2nc(NC(C)=O)sc2-c2ccccc2)cc1,-8,42,26,36,2,42*,20
Cc1oc2ccc(O)cc2c1C(=O)c1ccc([N+](=O)[O-])cc1,34,45,28,0,22,45*,27
COc1ccc2cc(CCNC(=O)c3cc4ccccc4o3)c(=O)[nH]c2c1,-4,-35,12,3,21,-32,.
